# Measured values as given in PubChem BioAssay AID2284351 (EPA ToxCast).
# Activity calls are given as the source filed them. Rule for the calls: active = hit-call score of the fitted dose curve at least 0.9, where 1 is the maximum; inactive = score below 0.9.
# Target: Peroxisome proliferator-activated receptor gamma (Homo sapiens) (UniProt P37231)
# Assay: ATG_hPPARg_EcoTox2: Attagene TRANS-FACTORIAL EcoTox-2 HepG2 Assay for human Peroxisome Proliferator-activated Receptor gamma (PPARg)
# Method: ATG_EcoTox2 is a cell-based, multiplexed assay created by modifying the existing Attagene TRANS-FACTORIAL system to include a panel of nuclear receptors from some or all the following species: human (Homo sapiens), african clawed frog (Xenopus laevis), rainbow trout (Oncorhynchus mykiss), japanese medaka (Oryzias latipes), and zebrafish (Danio rerio). The ECOTOX2-FACTORIAL format uses HepG2, a human liver cell line, with measurements taken at 24 hours after chemical dosing in a 24-well plate. ATG_hPPARg_EcoTox2 is one of 29 assay components calculated in the ATG_EcoTox2 assay. It is designed to make measurements of mRNA induction, a form of inducible reporter, as detected with fluorescence intensity signals by Reverse transcription polymerase chain reaction (RT-PCR) and Capillary electrophoresis technology.The assay endpoint ATG_hPPARg_EcoTox2 was analyzed in the positive analysis fitting direction relative to DMSO as the negative control and baseline of activity. Using a type of inducible reporter, measures of mRNA for gain-of-signal activity can be used to understand the reporter gene at the transcription factor-level as they relate to the gene PPARg. Furthermore, this assay endpoint can be referred to as a primary readout, because this assay has produced multiple assay endpoints where this one serves a reporter gene function. To generalize the intended target to other relatable targets, this assay endpoint is annotated to the nuclear receptor intended target family, where the subfamily is non-steroidal.
# Human liver HepG2 cells are transiently transfected with multiple reporter transcription units (MRTUs) in 6-well plates using FuGene 6 reagent (Roche; 3 ml FuGene/1 mg DNA). The MRTU constructs are regulated by a cis-regulating element (promoter). Each RTU expresses a GAL4-UAS that regulates the transcription of a nearby target reporter gene sequence. A major difference between the CIS and TRANS system is that in CIS activities of endogenous TFs are measured, whereas the TRANS assay evaluates changes in activities of exogenous, chimeric NR-Gal4 proteins. […] At the end of 24 hour incubation, total RNA was isolated using TriZol reagent (Invitrogen). The isolated RNA is then reverse-transcribed using oligo(dT) primer and Mo-MLV reverse transcriptase (Invitrogen) with DNAse I (Ambion) treatment for 30 min. The one-tenth of the produced cDNA was amplified by PCR using Taq DNA polymerase (Invitrogen) and two reporter sequence-specific primers. The PCR products were fluorescently labeled by primer extension with 6-arboxyfluorescein (6-FAM) 5'-labeled reporter sequence-specific primer (2 min at 95 C, 20 s at 68 C and 10 min at 72 C) and these products were digested with 5U of HpaI (New England Biolabs) for 2h at 37 C. The fragments were purified using Qiaquick PCR columns (Qiagen), analyzed on an ABI 3130xL genetic analyzer (Applied Biosystems) with peak positions identified by using a set of X-rhodamine (ROX)-labeled MapMarker1000 molecular weight standards (BioVentures). The raw capillary electrophoresis data was processed using Attagraph software (Attagene).
# Sequence of Peroxisome proliferator-activated receptor gamma (Homo sapiens) (P37231 whole entry, looked up): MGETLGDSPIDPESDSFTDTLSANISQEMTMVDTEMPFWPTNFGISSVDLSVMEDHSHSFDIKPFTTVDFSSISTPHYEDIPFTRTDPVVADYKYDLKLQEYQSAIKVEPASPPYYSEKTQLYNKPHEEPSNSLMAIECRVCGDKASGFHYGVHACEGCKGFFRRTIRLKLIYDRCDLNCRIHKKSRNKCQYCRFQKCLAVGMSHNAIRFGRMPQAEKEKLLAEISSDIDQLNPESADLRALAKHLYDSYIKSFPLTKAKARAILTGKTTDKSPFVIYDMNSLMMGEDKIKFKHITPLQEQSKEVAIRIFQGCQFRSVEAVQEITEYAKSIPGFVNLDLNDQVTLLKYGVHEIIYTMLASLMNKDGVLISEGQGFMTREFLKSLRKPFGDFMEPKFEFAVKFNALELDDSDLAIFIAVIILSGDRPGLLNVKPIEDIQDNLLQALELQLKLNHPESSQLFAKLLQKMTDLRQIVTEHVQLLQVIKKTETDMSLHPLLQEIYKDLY
Compound,AC50,outcome
CC(C)(Oc1ccc(Cl)cc1)C(=O)O,80.6 µM (active),–
CC(C)(Oc1ccc(C2CC2(Cl)Cl)cc1)C(=O)O (configuration not stated),37.3 µM (active),–
CC(C)(Oc1ccc(CCNC(=O)c2ccc(Cl)cc2)cc1)C(=O)O,14 µM (active),–
Cc1nc(-c2ccc(C(F)(F)F)cc2)sc1C(=O)NCc1ccc(OC(C)(C)C(=O)O)cc1,1.29 µM (active),–
C[C@@H]1C[C@H]2[C@@H]3CCC4=CC(=O)C=C[C@]4(C)[C@@]3(F)[C@@H](O)C[C@]2(C)[C@@]1(O)C(=O)COP(=O)(O)O,–,inactive
C[C@]12C=CC(=O)C=C1CC[C@@H]1[C@@H]2C(=O)C[C@@]2(C)[C@H]1CC[C@]2(O)C(=O)CO,–,inactive
C=C(c1ccc(C(=O)O)cc1)c1cc2c(cc1C)C(C)(C)CCC2(C)C,1.1 µM (active),–
